Measured values: PubChem BioAssay AID518 (Sanford-Burnham Center for Chemical Genomics, 2006)
About 55 (0.09%) of roughly 64,000 compounds were called active. How the calls were made is not given here. These entries were drawn from the full list.

Molecular target: Alkaline phosphatase, tissue-nonspecific isozyme (Homo sapiens) (UniProt P05186)
Assay: inhibition of tissue-nonspecific alkaline phosphatase – biochemical, luminescent (AID 518);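 further: plate controls were vehicle for no effect and reference inhibitor for full effect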
Details: purified TNAP enzyme, luminescent substrate readout; at 20 µM; active compounds read high

Chain of Alkaline phosphatase, tissue-nonspecific isozyme (Homo sapiens) (P05186 whole entry, looked up): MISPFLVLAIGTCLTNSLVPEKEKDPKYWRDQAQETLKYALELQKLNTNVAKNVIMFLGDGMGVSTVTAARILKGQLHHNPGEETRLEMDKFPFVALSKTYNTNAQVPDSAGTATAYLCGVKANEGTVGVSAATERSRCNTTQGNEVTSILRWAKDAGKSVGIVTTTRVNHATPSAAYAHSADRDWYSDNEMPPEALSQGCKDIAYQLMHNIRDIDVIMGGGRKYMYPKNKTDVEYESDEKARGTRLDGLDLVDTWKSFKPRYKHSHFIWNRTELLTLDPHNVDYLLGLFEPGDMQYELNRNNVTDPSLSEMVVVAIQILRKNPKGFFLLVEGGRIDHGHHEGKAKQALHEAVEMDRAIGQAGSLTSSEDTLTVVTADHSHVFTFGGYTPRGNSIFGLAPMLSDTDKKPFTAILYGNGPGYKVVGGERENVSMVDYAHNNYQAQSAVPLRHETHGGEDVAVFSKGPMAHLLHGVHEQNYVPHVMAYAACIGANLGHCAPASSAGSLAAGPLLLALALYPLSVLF

inhibition, inactive:
CCN1C(=O)OC2(CCCCC2)C1(C)O (stereo not drawn) 13%
O=C(NCCN1CCOCC1)c1cc2ccccc2o1 9.4%
Cc1cc2c(c(Sc3ccccc3)n1)C(=O)OC2 7.5%
O=C(N1CCOCC1)N1CCN(CC(O)COc2ccc3ccccc3c2)CC1 (stereo not drawn) 16.3%
Cn1c2ccccc2c2nnc(SCN3C(=O)c4ccccc4C3=O)nc21 8.4%
Cc1cc(C(=O)OCC(=O)Nc2nc(-c3ccccc3)cs2)c(C)o1 1.4%
O=c1c2ccccc2nc2n1CCCS2 4.5%
COc1cc2[nH]c3c(N4CCN(c5ccc(Cl)cc5)CC4)ncnc3c2cc1OC 5.3%
O=C(CCC(=O)c1ccc(F)cc1)OC1CCOC1=O (stereo not drawn) 6.6%
COc1ccccc1N1CCN(C(=O)CSc2ccc3c(C)cc(C)nc3n2)CC1 10.2%
Oc1ccccc1Oc1ncc(Br)c(N2CCOCC2)n1 -1.3%
C/C(N)=C(/C#N)C(=O)CSc1ncnc2ccccc12 5.5%
COc1ccccc1-c1nc(SCC(=O)O)n[nH]1 4.7%
Cc1nc2sc(C(c3cccc(F)c3)N3CCCC(C)C3)c(O)n2n1 (stereo not drawn) 5.8%
COc1ccc(OC)c2c1CCC2=O 8.1%
CN(CCCNC(=O)C1CCC(=O)N1Cc1ccc(F)cc1)c1ccccc1 (stereo not drawn) 1.1%
Cc1cc(C(=O)NCCN2CCN(c3cccc(Cl)c3)CC2)n(-c2ccccc2)n1 10.8%
CCc1c(C)[nH]c2ccc(C)cc2c1=O 7.8%
CCCCn1c(NCCN(C)C)nc2c1c(=O)[nH]c(=O)n2C -1%
O=C(CSc1oc(-c2ccccc2)nc1S(=O)(=O)c1ccc(F)cc1)NCC1CCCO1 (stereo not drawn) 1.7%
O=C(COc1ccc(S(=O)(=O)N2CCOCC2)cc1)Nc1ccc2c(c1)OCCO2 -6.1%
C=CCN1C(=O)C(O)(CC(=O)c2ccccc2)c2ccccc21 (stereo not drawn) 7.7%
CN(C)c1oc(-c2ccc(OCc3ccc(Cl)cc3)cc2)nc1C#N 5.2%
O=C(c1ccc(CNS(=O)(=O)c2cccc(C(F)(F)F)c2)cc1)N1CCOCC1 19.5%
CCn1cnc2sc(C(=O)N3CCN(Cc4ccc5c(c4)OCO5)CC3)c(C)c2c1=O 0.3%
c1ccc(N2CCN(C3CCSC3)CC2)cc1 (stereo not drawn) 13.5%
COCCNc1ncnc2nc[nH]c12 8.7%
CCOCCCNC(=O)C(c1ccc(C)cc1)N1CCOCC1 (stereo not drawn) -1%
CS(=O)(=O)N(CC(=O)NCc1ccc2c(c1)OCO2)c1ccc(Cl)cc1 6.8%
CCOc1ccc(CNc2ccc3c(c2)ncn3C)cc1 16.9%
Cc1nccn1CCC(=O)O 5.3%
CCc1ccccc1N1C(=O)C2CC(C)=C(C)CC2C1=O (stereo not drawn) 5.3%
Cc1cc(C(=O)NC(C)c2ccncc2)cs1 (stereo not drawn) 3.5%
Cc1ccc(S(=O)(=O)Cn2nnnc2C(c2ccc(F)cc2)N2CCCCC2)cc1 (stereo not drawn) 3.5%
CCCCCC(=O)N1CCN(CCN=CC2=C(O)CC(c3ccco3)CC2=O)CC1 (stereo not drawn) 8%
O=C(NCCN1CCOCC1)C1CCN(c2nc3ccccc3o2)CC1 7.3%
CCCc1ccc(S(=O)(=O)NCCc2ccncc2)cc1 10.5%
CCc1ccc2[nH]c(=O)c(C(c3nnnn3CC3CCCO3)N3CCCc4ccccc43)cc2c1 (stereo not drawn) 19.5%
COc1cc(C2C3CN(C)CC=C3C(C#N)=C(N)C2(C#N)C#N)ccc1OC(C)C (stereo not drawn) -0.1%
CC1c2nc3ccccc3n2C(CC(=O)NCc2ccccn2)C(=O)N1Cc1ccccc1 (stereo not drawn) 12.3%
Cc1onc(-c2c(F)cccc2Cl)c1C(=O)Nc1cccc2nsnc12 13.1%
COc1cc(C)nc(OCCNC(=O)COc2ccc(Cl)cc2Cl)n1 13.3%
COc1ccc(CNS(=O)(=O)c2ccc(C3CNC(=O)C3)cc2)cc1 (stereo not drawn) 8.2%
O=C(CSc1nnc2scc(-c3ccccc3)n12)N1CCCc2ccccc21 5.3%
C=CCOc1ccccc1C1C2=C(CC(C)(C)CC2=O)Nc2c1c(=O)n(C)c(=O)n2C (stereo not drawn) 4.4%
COC(=O)N(C)CCCC1(C)C(=O)N(C)c2ccc(O)cc21 (stereo not drawn) 8.6%
c1ccc(CSc2nncn2-c2ccccn2)cc1 17.8%
Cc1ccnc(NS(=O)(=O)c2cccs2)c1 14.5%
CCCc1noc2c1C(c1ccoc1)C(C#N)=C(N)N2 (stereo not drawn) 15.5%
CCN(CC)CCCN1C(=O)C(=O)/C(=C(/O)c2ccc3c(c2)OCCO3)C1c1ccc(C)o1 (stereo not drawn) 6.3%
c1ccc(CCc2nn3c(Cn4cnc5ccccc54)nnc3s2)cc1 10.8%
CCn1c2ccccc2c2nnc(SCC(=O)c3ccccc3)nc21 14.3%
CC(C)(CNS(=O)(=O)c1ccc(F)cc1)CNS(=O)(=O)c1ccc(F)cc1 10.8%
COc1ccc(CN(Cc2cc3cc4c(cc3[nH]c2=O)OCO4)C(=O)NC2CCCCC2)cc1 6.8%
O=C(NCc1ccco1)C(c1ccco1)N(CCc1ccccc1)C(=O)Cn1nnc2ccccc21 (stereo not drawn) 12.6%
Cc1ccc(N2C(=O)C3C(C2=O)C(C(=O)c2ccc(Cl)cc2)N2CCCC32)cc1 (stereo not drawn) 12%
CCOC(=O)c1cccnc1SCC(=O)N(C)c1ccccc1 -1.1%
O=C(Nc1c(Cl)cc(Cl)cc1C(=O)NCC1CCCO1)c1ccco1 (stereo not drawn) 5.4%
COC(=O)c1nc(NC(=O)C(C)C)n[nH]1 5.3%
COc1ccc2c(=O)c3c(=O)n(Cc4ccco4)c(-c4ccc(C)cc4)nc3oc2c1 9.7%
Cc1ccc(OCCn2c(=O)cnc3ccccc32)cc1 3.3%
CC1CCN(S(=O)(=O)c2cccc(C(=O)Nc3ccccn3)c2)CC1 24.3%
CCN1C(=O)C(Cc2nc3ccccc3c(=O)n2C)c2ccccc21 (stereo not drawn) 10.6%
COCc1[nH]nc2c1C(c1ccc(OC)c(OC)c1)C(C#N)=C(N)O2 (stereo not drawn) 7.1%
COCc1[nH]nc2c1C(c1ccc(OC)cc1)C(C#N)=C(N)O2 (stereo not drawn) 16.1%
COc1ccccc1C1C2C(=O)N(c3ccccc3)C(=O)C2ON1c1ccccc1 (stereo not drawn) -0.2%
O=c1[nH]c(-c2ccccc2O)nc2c1CCCC2 8.8%
Cc1ccc(NC(=O)c2cc(-c3ccco3)on2)cc1 8.1%
O=C(CN1CCC(n2nnc3cc(F)ccc32)CC1)Nc1ccccc1N1CCOCC1 6.7%
COc1ccc(S(=O)(=O)Nc2cc(Cl)ccc2OC)cc1 14.2%
O=c1cc(-c2ccccc2)nc2nc(COc3ccccc3)[nH]n12 1.9%
O=C(NCc1ccccc1)c1cc(=O)nc2sc(-c3ccccc3)nn12 9.8%
CCn1c(CNC(=O)c2cccs2)nnc1SCC(=O)NCCc1ccccc1 14%
C=CCN1C(=O)CS/C1=N/c1nccs1 8.1%
O=C1c2ccccc2C(=O)N1c1n[nH]c(CCc2ccccc2)n1 22.8%
O=C1C2C3C=CC(C3)C2C(=O)N1c1n[nH]c(CCc2ccccc2)n1 (stereo not drawn) 36.8%
Cc1ccc(NC(=O)Cn2cnc3c(=O)n(C)c(=O)n(C)c32)c(C)c1 3.9%
CN(C)c1[nH]c(=O)c(C#N)c2c1CCN2Cc1ccccc1 11.1%
CCOc1ccc(C2C(C#N)=C(N)Oc3nc[nH]c(=O)c32)cc1OC (stereo not drawn) 4.4%
O=C(CC(Nc1ccccc1)C(=O)O)c1ccccc1 (stereo not drawn) 15.2%
CCOc1ccc(OCC)c(NS(=O)(=O)c2ccc3c(c2)n(C)c(=O)c(=O)n3C)c1 0.5%
CCOc1ccc(CC(=O)Nc2c(C(N)=O)oc3ccccc23)cc1OCC 5.9%
CCN(CC)C(=O)c1c[nH]c2ccc(S(=O)(=O)Nc3cc(C)cc(C)c3)cc2c1=O 5.8%
CS(=O)(=O)N(CC(=O)NC1CCCCC1)c1cccc(Cl)c1 6.8%
COc1cccc(C(=O)Nc2ccccc2N2CCCC2)c1 9.9%
O=C(Cn1cc2c(n1)CCCCC2)NCc1ccccc1 9.1%
Cc1ccc(NC2CC(=O)N(c3ccc(N4CCCCC4)cc3)C2=O)cc1 (stereo not drawn) 6.6%
COc1ccc(CC(=O)Nc2cccc(-c3nnc(-c4ccccc4)o3)c2)cc1OC 6.4%
O=C(Nc1ccccc1)NC1(C(=O)NCc2ccc3c(c2)OCO3)CCCCC1 -0.2%
COc1cc(C2c3c(oc4c(C)cc(C)cc4c3=O)C(=O)N2Cc2cccnc2)cc(OC)c1OC (stereo not drawn) 4.1%
Cc1ccc(-c2nc(CS(=O)CC(=O)NCc3ccccn3)c(C)o2)cc1 (stereo not drawn) -7.5%
CN(C)/C=N/c1nc2ccc3c(c2s1)CCCC3 12.3%
COc1ccc(N2CCN(CC(=O)Nc3cc4c(cc3C(C)=O)OCO4)CC2)cc1 3.8%
CSc1ccccc1C(=O)NCc1ccc2c(c1)OCO2 7.3%
O=C(Nc1ccccc1)N(C1=NCCCCS1)c1ccccc1 8.3%
C=C(C)Cn1c(SCC(=O)O)nnc1-c1ccc(C(C)(C)C)cc1 10.6%
Nc1c(S(=O)(=O)c2cccc(Cl)c2)c2nc3ccccc3nc2n1/N=C/c1ccc(O)c(O)c1 11.3%
CSC1=C(C#N)C(c2cccs2)CC(=O)N1C (stereo not drawn) 10.5%
